From PubChem
HepG2 viability = counter-screen for TGF-b inhibitors: cytotoxicity in HepG2 cells | Potency, µM (highest dose often 46.1 µM), without a hit: top-dose activity change, negative = cytotoxicity, most hits filed as cytotoxic | HepG2 CAGA-GFP viability, ATP luminescence, 18 h | 410,000 compounds, 0.76% hits | AID 588856
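CellTiter-Glo luminescence gave cytotoxicity after 18 hours at 37 degrees C. The cells were HepG2 CAGA-GFP in 1% FBS DMEM, stimulated with 500 pg/mL TGF-beta after compound addition. %Activity was normalised to no-cell wells (complete cell-killing) and DMSO (no toxicity), and curves were fitted and classified.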
TGFb inhibitor = TGF-b pathway inhibition; Potency, µM (series often up to 46.1 µM), inactives show top-dose activity, negative = inhibition, most hits filed as inhibitors; HepG2 CAGA-GFP TGF-b/SMAD3 reporter, GFP fluorescence, 18 h; TGF-beta stimulated, 500 pg/mL final; 410,000 compounds, 1.2% hits; AID 588855; also: % is scaled to controls: 0 for no effect and ±100 for the full control effect; nearly all actives have a fitted effect of over 65% in size
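Smad-responsive CAGA-GFP expression was quantified in HEPG2 cells exposed to compounds and 500 pg/mL final TGF-beta for 18 h at 37 degrees C; unstimulated wells defined full inhibition.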
ATXN viability = viability counter-screen for ATXN expression inhibitors; S2 cells (HEK-293 line with an ATXN2-luciferase reporter) viability, CellTiter-Fluor protease fluorescence, 24 h; Potency, µM (series often up to 56.7 µM), usual class: cytotoxic; 400,000 compounds, 0.49% hits; also: nearly all actives have a fitted effect of over 40% in size
DT40 TDP1 CPT = DT40-hTDP1 cell growth loss with CPT; 420,000 compounds, 12% hits; Potency, µM (top dose mostly 46.2 µM), inactives show top-dose activity change, negative = growth inhibition, most hits filed as inhibitors; chicken DT40 Tdp1-/-;hTDP1 cells + 20 nM CPT, ATP luminescence, 48 h; also: % is scaled to controls: 0 for no effect and ±100 for the full control effect; nearly all actives have a fitted effect of over 55% in size
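Chicken DT40 Tdp1-/- cells complemented with human TDP1, 400 cells/well, exposed to compounds plus 20 nM camptothecin for at least 48 h at 37 C; viability read as ATP content by CellTiter-Glo luminescence.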
ATXN2 expr inh = ATXN2 expression inhibition; HEK-293 ATXN2-luciferase reporter, luminescence, 24 h; Potency, µM (doses to about 57 µM), for inactives: at the top dose activity change, negative = inhibition, most hits filed as inhibitors; 360,000 compounds, 0.72% hits; also: % is scaled to controls: 0 for no effect and ±100 for the full control effect; nearly all actives have a fitted effect of over 55% in size
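ATXN2-luciferase reporter cells (luciferase flanked by upstream and downstream ATXN2 gene portions) were treated 24 h at 37 °C with compounds at up to 57 uM. SteadyGlo luminescence gave expression; GF-AFC fluorescence gave viability.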
DT40 TDP1 no CPT = qHTS for Inhibitors of human tyrosyl-DNA phosphodiesterase 1 (TDP1): qHTS in cells in absence of CPT; DT40 Tdp1-/- hTDP1 cells, no CPT, ATP luminescence, 48 h; Potency, µM (top dose mostly 46.2 µM), inactives show at the top dose activity change, negative = growth inhibition, actives largely listed as inhibitors; 420,000 compounds, 15% hits; also: % is scaled to controls: 0 for no effect and ±100 for the full control effect; nearly all actives have a fitted effect of over 55% in size
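Readout: luminescence from CellTiter-Glo after 30 min in the dark at RT. Cells: DT40 Tdp1-/- with stable hTDP1, 400/well. Exposure: compounds alone, ≥48 hr, 37 °C.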
* marks the source's active call; other numbers are inactive results; i = inactive; ? = inconclusive; · = not tested or not shown; [ ] = another dose, or the depositor's remark. Most compounds without a hit are left out; they make up all but 17% or so of the library. Calls follow the shape of the dose curve; as a rule, active = well fitted curve in the direction sought with a large enough effect; inconclusive = small, poorly fitted or top-dose-only effect, or another doubt; inactive = no such curve, though single readings can be large; an effect the other way counts as inactive or inconclusive. Potency is read from the fitted curve at half-maximal effect.

SMILES | HepG2 viability | TGFb inhibitor | ATXN viability | DT40 TDP1 CPT | ATXN2 expr inh | DT40 TDP1 no CPT
O=c1cc(-c2ccc(F)cc2)nc(SCc2nc(-c3ccc(Cl)cc3)no2)[nH]1 | -16% | 0% | · | -17% | · | -22%
Cn1c(=O)c2c(nc(SCCN3CCCCC3)n2Cc2ccccc2)n(C)c1=O | -9% | -8% | i | ? | 0% | -26%
O=C(Nc1nccs1)C(Br)C(Br)c1ccccc1 (centres undefined) | -22% | 0% | ? | 10µM* | -10% | 21µM*
COc1ccc(CCNc2ncnc3cc(OC)c(OC)cc23)cc1OC | -16% | -18% | i | 3.7µM* | -30%[11.3 µM] | 6.5µM*
COc1ccc(N2CCN(C(CNC(=O)C(=O)NCCc3ccccc3)c3cccnc3)CC2)cc1 (centres undefined) | -7% | -30% | i | 15µM* | -2% | 16µM*
CCc1nc2ccccc2c2nc3ccccc3n12 | -29% | -10% | i | ? | 25% | -16%
O=C(C(=O)N1CCN(c2ccccc2Cl)CC1)c1c[nH]c2ccccc12 | -1% | -19% | i | ? | · | ?
COc1ccc(CCn2c(C)cc(C(=O)CN3C(=O)C(=O)N(Cc4ccco4)C3=O)c2C)cc1 | -14% | -17% | i | 13µM* | -21% | 9.2µM*
COc1ccc(S(=O)(=O)N(CCc2ccccc2)CC(=O)Nc2cc(C)ccc2C)cc1 | -31% | ? | ? | 18µM* | -2% | 21µM*
CC1C(=O)N2CCCc3cc(S(=O)(=O)N(C)Cc4ccccc4)cc1c32 (centres undefined) | -2% | -8% | i | ? | · | ?
S=C(N/N=C/c1ccc(Cl)c(Cl)c1)Nc1ccccc1Cl | -52% | -1% | ? | 23µM* | -31% | ?
C/C(=N\NC(=O)c1cc(O)ccc1O)c1cccc(NC(=O)c2ccc(Cl)cc2)c1 | -8% | -16% | i | ? | -37% | 18µM*
CN(C)C(=O)c1cccc(-c2cnc3c(NC=O)cc(-c4ccccc4F)cn23)c1 | -6% | ? | i | ? | -34% | 18µM*
COc1cc2c(cc1OC)CN(C(=O)CCC(=O)c1ccc(F)cc1)CC2 | 7% | -2% | i | 18µM* | · | 12µM*
CCCN1CCC(=O)N([C@H](CSc2ccc(C)cc2)c2ccccc2)CC1 | -14% | -8% | ? | 16µM* | 5% | 8.2µM*
O=C(NC1CCCCCCC1)c1cc(COc2ccc3ncccc3c2)on1 | -12% | ? | i | 3.7µM* | -33% | 4.6µM*
COc1ccc(CNS(=O)(=O)c2cc3c(cc2Cl)N(C(C)=O)CCO3)cc1 | 3% | -1% | · | -23% | · | ?
O=S(=O)(c1ccccc1)c1nc(-c2ccccc2F)oc1N1CCOCC1 | 0% | ? | ? | ? | -3% | ?
Cc1cccnc1C(NC(=O)C1CCN(CCOc2ccc(F)cc2)CC1)c1ccc(Cl)cc1 (centres undefined) | 11µM* | ? | ? | ? | 0% | 16µM*
O=C(CCc1nnc(Cc2cccc(C(F)(F)F)c2)o1)NCCc1ccccc1F | -29% | 1% | i | ? | -9% | ?
COc1ccc(S(=O)(=O)N(C)C[C@H]2Oc3ncc(Br)cc3C(=O)N([C@@H](C)CO)C[C@@H]2C)cc1 | -1% | 32% | ? | ? | -8% | 12µM*
CCn1c(CN2CCN(C)CC2)nc2cc(NC(=O)c3cc(OC)c(OC)c(OC)c3)ccc21 | -28% | 7% | ? | -21% | -3% | -26%
Cn1c(=N)n(CC(=O)c2ccccc2)c2ccccc21 | -52% | -3% | i | ? | ? | 18µM*
CC(=O)Oc1ccccc1Cn1c(C)c(C(=O)NCCC#N)sc1=O | 4% | -6% | i | -17% | 4% | -11%
COc1ccc(-c2cc(C(F)(F)F)nc(S(=O)(=O)CCCC(=O)Nc3cc(C)on3)n2)cc1OC | -109% | ? | ? | 0.73µM* | ? | 1.2µM*
O=C(Nc1cccc(C(=O)N2CCN(c3ccc(Cl)cc3)CC2)c1)c1nsc2ccccc12 | -38% | -11% | ? | 15µM* | 0% | 10µM*
